From PubChem BioAssay
Several values for one entry are separate records, joined by “and”; a condition that tells them apart may be missing. Identical values can stand only once. Activity calls are given as the source filed them. Rule as the data show it, unless noted: active = inhibition above about 80%; inactive = the rest.

Tests used:
[1] = circadian clock period modulators, cell-based, LOPAC library, luminescence reporter (AID 2774; call rule not given here;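 also: values are relative to mean of DMSO wells on each plate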); details: circadian reporter cells, at 7 µM, actives lie on both sides
[2] = system: Hepatitis C virus NS3 helicase; assay: HCV NS3 helicase inhibitors, primary screen, biochemical, fluorescence polarization, LOPAC1280 library (AID 687035; in the data active = inhibition above about 37%); details: Purified HCV NS3 helicase, Cy5-dT15 ssDNA binding fluorescence polarization; stronger effect = higher value; concentration not given here
[3] = Cy5 fluorescence quenching or enhancement artefacts, artefact control for HCV NS3 helicase inhibitor project, biochemical, LOPAC1280 (AID 687037; call rule not given here); details: Cy5-DNA-NS3h complex fluorescence interference counterscreen
[4] = sensitizers of A549 cells to miR-34 induction, primary screen, imaging, A549 dox-inducible miR-34, nuclei and caspase counts (AID 1347080;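 active = compounds whose cell count with miR-34 switched on is under 0.7 times the count with it off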); details: A549 miR-34 inducible, Hoechst nuclei count, 48 h
[5] = viability rescue of complex I mutant cybrids, primary screen, cell-based, galactose medium, ATP luminescence (AID 1645843;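 active = z-score of at least 1.8 in each of two replicates, scored against plate mean and spread of sample wells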;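 also: positive z means more ATP and so rescue of galactose-driven cybrid death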); details: complex I mutant cybrid cells, 72 h, stronger effect = higher value
[6] = LFS_MB_P medulloblastoma growth inhibition, cell-based, chromothripsis tumors, cisplatin or BGB combos (AID 1671449); details: LFS_MB_P medulloblastoma cells;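 also: cells exposed for 96 hours; 0% = vehicle DMSO and 100% = killing by high DMSO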
[7] = HDN33 neuroblastoma growth inhibition, cell-based, chromothripsis tumors, cisplatin or BGB combos (AID 1671450); details: HDN33 neuroblastoma cells, stronger effect = higher value;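 also: cells exposed to compound for four days; 0% = vehicle DMSO and 100% = cell killing by high DMSO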
[8] = ICB984 medulloblastoma cell growth inhibition, synergistic combos for chromothripsis tumors, cisplatin or BGB combos (AID 1671451; call rule not given here;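 also: cells exposed for 96 hours before readout; 0% = vehicle DMSO and 100% = killing by high DMSO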); details: ICB984 medulloblastoma cells, drug combinations, stronger effect = higher value
[9] = LFS_MB_1R medulloblastoma cell growth inhibition, synergistic combos for chromothripsis tumors, cisplatin or BGB combos (AID 1671452); details: LFS_MB_1R medulloblastoma cells, stronger effect = higher value;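 also: cells exposed for 96 hours before readout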
[10] = HTB85 osteosarcoma cell growth inhibition, synergistic combos for chromothripsis tumors, BGB or cisplatin IC20 combos (AID 1671453); details: HTB85 osteosarcoma cells, drug combinations, stronger effect = higher value;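 also: cells exposed for 96 hours before readout; 0% = vehicle DMSO and 100% = high DMSO killing control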
[11] = CRL2098 osteosarcoma cell growth inhibition, synergistic combos for chromothripsis tumors, BGB or cisplatin IC20 combos (AID 1671454); details: CRL2098 osteosarcoma cells, drug combinations, stronger effect = higher value;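 also: cells exposed for 96 h before readout; 0% = vehicle DMSO and 100% = killing by high DMSO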
[12] = HD-MB03 medulloblastoma cell growth inhibition, synergistic combos for chromothripsis tumors, BGB or cisplatin IC20 combos (AID 1671455; in the data active = inhibition above about 83%;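 also: 0% = vehicle DMSO and 100% = high DMSO as cytotoxic control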); details: HD-MB03 medulloblastoma cells, stronger effect = higher value
[13] = UWB1.289 ovarian carcinoma cell growth inhibition, synergistic combos for chromothripsis tumors, BGB or cisplatin combos (AID 1671456); details: UWB1.289 ovarian carcinoma cells, stronger effect = higher value;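 also: cells exposed to compound for four days; 0% = vehicle DMSO and 100% = killing by high DMSO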
[14] = LFS_MB_2R medulloblastoma cell growth inhibition, synergistic combos for chromothripsis tumors, cisplatin combos (AID 1671457); details: LFS_MB_2R medulloblastoma cells, stronger effect = higher value;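 also: cells exposed to compound for four days before readout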
[15] = MDA-MB-436 breast carcinoma cell growth inhibition, synergistic combos for chromothripsis tumors, BGB or cisplatin combos (AID 1671458; call rule not given here;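 also: cells exposed for 96 hours; 0% = vehicle DMSO and 100% = killing by high DMSO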); details: MDA-MB-436 breast carcinoma growth inhibition, drug combinations, stronger effect = higher value
[16] = UWB1.289_BRCA1 ovarian cancer growth, cell-based, BGB or cisplatin combinations (AID 1671459); details: UWB1.289 BRCA1 ovarian carcinoma, drug combinations, stronger effect = higher value
[17] = human astrocyte viability loss, single and combined drugs, cytotoxicity control for chromothriptic childhood tumor combination screen, cell-based, BGB or cisplatin IC20 combos (AID 1671460); details: Human astrocytes, drug combinations, stronger effect = higher value;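 also: cells exposed to compounds for 96 hours before viability readout; 0% = vehicle and 100% = killing control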
[18] = growth inhibition of BT084 medulloblastoma cells, cell-based, ICGC_MB145, cisplatin and BGB IC40 combos (AID 1671461); details: drug combinations, stronger effect = higher value;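 also: cells exposed to drugs for 96 hours; 0% = vehicle DMSO and 100% = high DMSO full killing control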
[19] = growth inhibition of RCMB18 medulloblastoma cells, cell-based, cisplatin and BGB IC40 combos (AID 1671462); details: stronger effect = higher value;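 also: cells exposed to compound for four days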
[20] = growth inhibition of CRL1545 osteosarcoma cells, cell-based, cisplatin and BGB IC20 combos (AID 1671464); details: stronger effect = higher value;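 also: cells exposed to compound for 96 hours before readout; 0% = vehicle DMSO and 100% = high DMSO killing control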
[21] = stronger effect = lower value, cell number ratio, induced over uninduced
[22] = measured here: relative caspase fold change +Dox/-Dox
[23] = measured here: total cells with miR-34 induction, stronger effect = lower value
[24] = measured here: total cells without miR-34 induction
[25] = measured here: combination with BGB IC40, at 0.05 µM
[26] = measured here: with BGB IC20 combination, at 0.5 µM
[27] = measured here: with cisplatin IC20 combination, at 0.5 µM
[28] = measured here: combination with cisplatin, at 0.5 µM
[29] = measured here: combination with cisplatin, at 5 µM

For Nc1nc(SCc2ccc([N+](=O)[O-])cc2)c2ncn([C@@H]3O[C@H](CO)[C@H](O)C3O)c2n1 (stereo partly specified), the period change [1] was -0.105 h (inactive), the inhibition [2] was -2% (inactive) and the fluorescence ratio (interference) [3] was 0.9 (inactive). The fold change [4, 21] was 1.08 (inactive), the fold change [4, 22] was 0.784 and the cell count [4, 23] was 10100. The cell count [4, 24] was 9310 and the z-score [5] was -0.085 (inactive).
In the case of COc1c(N2CC3CCCNC3C2)c(F)cc2c(=O)c(C(=O)O)cn(C3CC3)c12 (stereo unspecified), the fold change [4, 21] is reported as 0.906 (inactive), the fold change [4, 22] is reported as 1.2 and the cell count [4, 23] is reported as 9060. The cell count [4, 24] was 10000, the z-score [5] was 0.965 (inactive) and the inhibition ([6]; at 0.5 µM, stronger effect = higher value) was 79.9% (inactive) and -20.5% (inactive). For the same compound, the inhibition ([6]; measured here: combination with BGB IC20, at 0.005 µM) was -24.3% and -13.6%, the inhibition ([6]; measured here: combination with BGB IC40, at 0.005 µM) was -13.7% and -15.3% and the inhibition [6, 25] was -23.7% and -12.1%. The inhibition ([6]; measured here: combination with cisplatin, at 0.5 µM, stronger effect = higher value) was 118% and -28.2%, the inhibition ([6]; measured here: combination with cisplatin, at 5 µM, stronger effect = higher value) was -54.4% and -21.2% and the inhibition ([7]; BGB combo, at 5 µM) was 16.5% and -16.1%. For the same compound, the inhibition ([7]; at 0.5 µM) was -17.5% (inactive) and 7.5% (inactive), the inhibition ([7]; cisplatin combo, at 5 µM) was -9.22% and 17.7% and the inhibition [7, 26] was -4.15% and 11.4%. The inhibition [7, 27] was -25.5% and 15.3%, the inhibition ([7]; single agent, at 5 µM) was 17.2% and 9.26% and the inhibition ([8]; BGB IC20 combo, at 0.005 µM) was -0.325% and -11.1%. The inhibition ([8]; BGB IC40 combo, at 0.005 µM) was -5.95% and -17.1%, the inhibition ([8]; BGB IC40 combo, at 0.05 µM) was -19.5% and -21.1% and the inhibition ([8]; at 0.5 µM) was -10.7% (inactive) and -20.7% (inactive). For the same compound, the inhibition ([8]; cisplatin combo, at 0.05 µM) was -23.8% and -21.1%, the inhibition ([8]; cisplatin combo, at 0.5 µM) was -1.29% and -29.2% and the inhibition ([8]; cisplatin combo, at 5 µM) was -29.8% and -8.73%. For the same compound, the inhibition ([8]; measured here: 5 uM single agent, at 5 µM) was -4.57% and 0.836%, the inhibition ([9]; at 0.5 µM) was -18.3% (inactive) and -14.3% (inactive) and the inhibition [9, 25] was -0.314% and -2.89%. The inhibition [9, 28] was -10.2% and 25.8%, the inhibition [9, 29] was -57.1% and -57% and the inhibition ([10]; at 0.5 µM) was -1.92% (inactive) and -17.4% (inactive). The inhibition ([10]; measured here: with BGB IC20, at 0.5 µM) was 0.476% and -45.2%, the inhibition ([10]; measured here: with BGB IC20, at 5 µM) was -14.2% and 1.64% and the inhibition ([10]; measured here: with cisplatin IC20, at 0.5 µM) was -4.9% and -17.9%. For the same compound, the inhibition ([10]; measured here: with cisplatin IC20, at 5 µM) was -35.3% and -0.109%, the inhibition ([10]; single agent, at 5 µM) was 12% and -3.92% and the inhibition ([11]; at 0.5 µM) was -38.5% (inactive) and -21% (inactive). The inhibition ([11]; measured here: combination with BGB at IC20, at 0.5 µM) was -15.6% and -12.1%, the inhibition ([11]; measured here: combination with cisplatin at IC20, at 0.5 µM) was -75% and -24% and the inhibition ([12]; at 0.5 µM) was -1.44% (inactive) and -1.69% (inactive). The inhibition ([12]; measured here: combo with BGB at IC20, at 0.5 µM) was -9.81% and -2.86%, the inhibition ([12]; measured here: combo with cisplatin at IC20, at 0.5 µM) was 5.04% and -2.25% and the inhibition ([13]; at 0.5 µM) was 0.61% (inactive) and 5% (inactive). The inhibition ([13]; measured here: inhibition with BGB combination, at 0.05 µM) was -8.87% and -16%, the inhibition ([13]; measured here: inhibition with cisplatin combination, at 0.05 µM) was -17.8% and -13.4% and the inhibition ([14]; at 0.5 µM) was -15.9% (inactive) and -16.5% (inactive). The inhibition [14, 28] was -17.1% and -8.11%, the inhibition [14, 29] was -13.1% and -7.1% and the inhibition ([15]; at 0.5 µM) was -3.8% (inactive) and -6.04% (inactive). The inhibition ([15]; measured here: BGB combination, at 0.5 µM) was -11.6% and -4.26%, the inhibition ([15]; measured here: BGB combination, at 5 µM) was -20.6% and -9.9% and the inhibition ([15]; measured here: cisplatin combination, at 0.5 µM) was -1.34% and -15%. For the same compound, the inhibition ([15]; measured here: cisplatin combination, at 5 µM) was -28.3% and -11.1%, the inhibition ([16]; BGB combination, concentration series, at 5 µM) was 5.74% and 12.9% and the inhibition ([16]; at 0.5 µM) was -0.42% (inactive) and 3.8% (inactive). The inhibition ([16]; cisplatin combination, concentration series, at 5 µM) was 1.62% and 11.9%, the inhibition ([17]; at 0.5 µM) was 9.7% (inactive) and 6.47% (inactive) and the inhibition ([17]; measured here: combo with BGB IC20, at 0.5 µM) was 1.83% and 2.24%. The inhibition ([17]; measured here: combo with cisplatin IC20, at 0.5 µM) was 4.24% and 3.81%, the inhibition ([18]; at 0.5 µM) was -19% (inactive) and -8.29% (inactive) and the inhibition ([18]; cisplatin combination, at 0.5 µM) was -46.7% and 7.45%. The inhibition ([18]; cisplatin combination, at 5 µM) was -18.8% and -23%, the inhibition ([18]; measured here: BGB IC40 combination 0.05 uM, at 0.05 µM) was -35.2% and -12.7% and the inhibition ([18]; single agent, at 5 µM) was -4.05% and -7.99%. For the same compound, the inhibition ([19]; at 0.5 µM) was -5.76% (inactive) and -15.1% (inactive), the inhibition ([19]; cisplatin combo, at 5 µM) was -131% and -3.44% and the inhibition ([19]; measured here: BGB IC40 combination, at 0.05 µM) was 9.3% and -24.7%. The inhibition [19, 28] was -0.114% and -16.6%, the inhibition ([19]; single agent, at 5 µM) was -15% and -12.8% and the inhibition ([20]; at 0.5 µM) was 10.4% (inactive) and -25.5% (inactive). For the same compound, the inhibition [20, 26] was 13% and -1.64%, the inhibition [20, 27] was 7.59% and -37.4% and the inhibition ([20]; single agent, at 0.05 µM) was -39.6% and 17%. The inhibition ([20]; single agent, at 5 µM) was -7.8% and 21.6%.
